Screen size: about 400,000 compounds; about 2,100 (0.53%) were called active. About 14% were inconclusive and are not listed. How the calls were made is not given here. The list comes from a sample in which actives are over-represented; it also holds similar structures and randomly drawn compounds.
biological target: Ataxin-2 (Homo sapiens) (UniProt Q99700); assay: qHTS for Inhibitors of ATXN expression.; format: functional
Sequence (Q99700 whole entry): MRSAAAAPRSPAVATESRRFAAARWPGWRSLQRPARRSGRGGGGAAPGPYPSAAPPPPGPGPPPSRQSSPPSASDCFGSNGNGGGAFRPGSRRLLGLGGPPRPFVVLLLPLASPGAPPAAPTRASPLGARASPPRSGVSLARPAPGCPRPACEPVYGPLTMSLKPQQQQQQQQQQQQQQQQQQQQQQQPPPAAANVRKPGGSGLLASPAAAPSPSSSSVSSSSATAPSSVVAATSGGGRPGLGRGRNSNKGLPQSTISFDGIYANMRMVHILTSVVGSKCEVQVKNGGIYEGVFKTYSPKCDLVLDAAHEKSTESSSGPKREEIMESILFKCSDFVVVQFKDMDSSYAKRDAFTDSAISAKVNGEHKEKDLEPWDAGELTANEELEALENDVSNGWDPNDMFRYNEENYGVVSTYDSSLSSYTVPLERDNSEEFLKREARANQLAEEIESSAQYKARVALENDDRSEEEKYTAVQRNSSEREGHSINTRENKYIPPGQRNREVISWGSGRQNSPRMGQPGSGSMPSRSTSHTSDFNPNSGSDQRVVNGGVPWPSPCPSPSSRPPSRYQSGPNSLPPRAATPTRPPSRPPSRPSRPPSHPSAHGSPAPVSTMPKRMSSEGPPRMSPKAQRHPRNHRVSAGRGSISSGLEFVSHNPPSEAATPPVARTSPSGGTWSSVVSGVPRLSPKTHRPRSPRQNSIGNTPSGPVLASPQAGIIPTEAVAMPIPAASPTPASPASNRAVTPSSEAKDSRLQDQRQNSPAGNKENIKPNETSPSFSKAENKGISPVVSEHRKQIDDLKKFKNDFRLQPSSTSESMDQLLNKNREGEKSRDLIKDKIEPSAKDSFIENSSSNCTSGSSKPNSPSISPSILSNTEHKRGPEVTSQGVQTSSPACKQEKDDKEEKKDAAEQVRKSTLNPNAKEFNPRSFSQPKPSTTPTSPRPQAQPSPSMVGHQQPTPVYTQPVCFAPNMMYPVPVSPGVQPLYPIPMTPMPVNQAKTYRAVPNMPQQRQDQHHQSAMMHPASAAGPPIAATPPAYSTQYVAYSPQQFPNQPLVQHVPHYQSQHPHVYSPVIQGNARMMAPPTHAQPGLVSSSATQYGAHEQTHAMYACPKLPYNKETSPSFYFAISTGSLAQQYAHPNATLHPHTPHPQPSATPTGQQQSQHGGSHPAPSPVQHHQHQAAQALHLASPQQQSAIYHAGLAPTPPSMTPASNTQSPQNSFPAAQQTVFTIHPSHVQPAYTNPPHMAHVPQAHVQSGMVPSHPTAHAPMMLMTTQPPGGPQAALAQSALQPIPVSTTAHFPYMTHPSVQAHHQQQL

Row | SMILES | Potency
1 | Cc1ccc(/C=C2\Oc3c(ccc(O)c3CN3CCN(C)CC3)C2=O)cc1 | inactive
2 | CN1CCc2c(sc3c2C(=O)NC(c2ccccc2)N3)C1 (configuration not stated) | inactive
3 | Cc1ccc2[nH]c(-c3ccc(SCC(=O)Nc4nnc(C)s4)nc3)nc2c1 | 23.8 µM (active)
4 | CCOc1ccc(CC(=O)Nc2c(C(=O)c3ccccc3)oc3ccc(Cl)cc23)cc1OCC | inactive
5 | c1cncc(-c2nnc(-c3cccnc3)nn2)c1 | 35.5 µM (active)
6 | C=CCn1c(C)c(C(C)=O)cc(NC(=O)c2ccccc2)c1=O | inactive
7 | O=C1c2[nH]nc(-c3ccc(Br)cc3)c2C(c2cccc(O)c2)N1c1ccc(Cl)cc1 (configuration not stated) | 28.2 µM (active)
8 | COc1ccc2nc(N3CCC(C)CC3)c(C#N)cc2c1 | inactive
9 | C=CCSc1nc2c(N)ncnc2n1C1OC(CO)C(O)C1O (configuration not stated) | inactive
10 | CC1Nc2nc(N(C)C)nc(O)c2NC1C (configuration not stated) | inactive
11 | Cn1c2ccccc2c(=O)c2cc(NCCCN3CCOCC3)ccc21 | inactive
12 | O=C(NCc1ccc(F)cc1)c1cccc2c1C(=O)c1ccc(N3CCC(Cc4ccccc4)CC3)cc1S2(=O)=O | inactive
13 | C[C@]12c3[nH]c4ccc(Cl)cc4c3CCN1C(=O)[C@@H](CC(=O)NCc1cccc(C(F)(F)F)c1)C[C@@H]2C(=O)N1CCOCC1 | 20 µM (active)
14 | CC1=C(C(=O)c2ccccc2)C(c2ccc(O)cc2)NC(S)=N1 (configuration not stated) | inactive
15 | FC(F)(F)c1ccc(Cl)c(-n2c(S)nnc2-c2cc(C3CC3)[nH]n2)c1 | inactive
16 | O=C(NCc1cccs1)C(Cc1ccccc1)n1cccc1 (configuration not stated) | inactive
17 | OC(CNc1ccnc2cc(Cl)ccc12)CNC1CCCCC1 (configuration not stated) | 39.8 µM (active)
18 | CCS(=O)(=O)c1ncc(Cl)c(C(=O)Nc2ccc(C)cc2)n1 | 35.5 µM (active)
19 | Cc1c(Cc2ccccc2)c(=O)oc2c(CN(C)C)c(O)c(Cl)cc12 | inactive
20 | CCC1C/C(=C\c2cccnc2)C(=O)/C(=C/c2cccnc2)C1 (configuration not stated) | 14.1 µM (active)
21 | Fc1ccc2[nH]c3c(N4CCN(Cc5ccc6c(c5)OCO6)CC4)ncnc3c2c1 | 39.8 µM (active)
22 | COCCCn1c(C(=O)NCCN2CCOCC2)cc2c(=O)n3ccccc3nc21 | inactive
23 | Cc1cc(Cl)cc(C)c1OCC(=O)NC1CCCCCC1 | inactive

Row | SMILES | Potency
24 | CN[C@H]1C[C@H]2c3[nH]c4ccc(-c5cccc(C)c5)cc4c3CCN2C[C@H]1[C@H](C)O | 39.8 µM (active)
25 | CC(C)N1C(=O)S/C(=C\c2ccc(-c3ccc(Cl)c(C(=O)O)c3)o2)C1=O | inactive
26 | CN(C)C(=O)COc1ccc2c(-c3ccccc3)cc(=O)oc2c1 | inactive
27 | O=c1c2sccc2nc(SCc2cc(=O)n3cc(Cl)ccc3n2)n1Cc1ccccn1 | inactive
28 | COc1cc(O)ccc1-c1nc2cc(C)ccn2c1Nc1ccccc1C | 35.5 µM (active)
29 | CC(C)C[C@@H](CN1CCC[C@H]1CN1C(=O)C(=O)NC[C@@H]1Cc1ccccc1)N1C[C@H](Cc2ccccc2)N(CC2CCCCC2)C(=O)C1=O | 35.5 µM (active)
30 | CCN(CC)CCNC(=O)CSc1c2c(nc3cc(Cl)ccc13)CCCC2 | 35.5 µM (active)
31 | CC1CCCc2sc3ncn(N)c(=N)c3c21 (configuration not stated) | inactive
32 | CCCCNc1nc2cccnc2s1 | inactive
33 | Cc1nc2ccc(NS(=O)(=O)c3c(F)cc(F)cc3Br)cc2s1 | inactive
34 | CCOc1ncccc1C(=O)N(CC)CC(=O)NCc1ccc(Cl)cc1 | inactive
35 | Cc1ccc(NC(=O)CCc2nnc3ccc(N4CCC5(CC4)OCCO5)nn23)nc1 | inactive
36 | Cc1ccc2sc(N(CCCN(C)C)C(=O)CCS(=O)(=O)c3ccccc3)nc2c1C | 22.4 µM (active)
37 | COc1ccc(OC)c(S(=O)(=O)Nc2ccc(O)c3ccccc23)c1 | 28.2 µM (active)
38 | CC(=O)c1ccc(N2C(=O)[C@@H]3[C@H](C2=O)[C@H]2c4ccccc4C=NN2[C@@H]3C(C)=O)cc1 | inactive
39 | CC(=O)OCCCCCCCCCCC[N+]1(C)CCCCC1 | inactive
40 | O=C(CSC1=NCCN1)NC(c1ccccc1)c1ccccc1 | inactive
41 | O=C(C(Cc1ccccc1)n1cccc1)N1CCCCC1 (configuration not stated) | inactive
42 | C/C(=N\NC(=O)C1=NNC(=O)C1C)c1cccs1 (configuration not stated) | inactive
43 | COc1ccc(CCNC(=O)c2coc(=O)c(Br)c2)cc1 | 20 µM (active)
44 | O=C(Cn1ncc(Cl)c(Cl)c1=O)Nc1ccc2c(c1)OCO2 | 35.5 µM (active)
45 | Cc1ccc(OCCCCCCN2CCNCC2)cc1 | inactive
46 | O=C(Cn1c(SCCOc2ccc(Cl)cc2)nc2ccccc21)N1CCCCC1 | 39.8 µM (active)

Row | SMILES | Potency
47 | Cc1cc(Sc2ccc([N+](=O)[O-])cn2)ccc1Br | inactive
48 | CC[n+]1c(/C=C/c2ccc(N(C)C)cc2)ccc2ccccc21 | 10 µM (active)
49 | O=C(c1cnn(-c2ccc(Cl)cc2)c1)c1ccccc1O | inactive
50 | CC(C)Nc1ccc(Nc2ccnc3cc4ccccc4cc23)cc1 | 31.6 µM (active)
51 | Cc1cccc(OCC(=O)Nc2ccc3nc(Nc4cccc(Cl)c4)cc(C)c3c2)c1 | inactive
52 | COc1cccc2c1C(=O)c1c(O)c3c(c(O)c1C2=O)C[C@](O)(C(C)=O)C[C@H]3O[C@@H]1C[C@H](N)[C@H](O)[C@H](C)O1 | 1 µM (active)
53 | Cc1cc(C)c(C#N)c(SCC(=O)c2ccccc2)n1 | inactive
54 | CC1(Cc2cccc(C(F)(F)F)c2)C(=O)Nc2ccc(-c3ccc(F)c(Cl)c3)cc21 (configuration not stated) | 39.8 µM (active)
55 | O=C(NC1CCN(Cc2ccccc2)CC1)c1ccccc1Cl | inactive
56 | CCc1ccc(S(=O)(=O)N2CCN(Cc3ccco3)CC2)cc1 | inactive
57 | CN(C)/C=N/C(=S)Nc1cc(Cl)cc(Cl)c1 | inactive
58 | COc1cccc(NC(=O)CN(C)C(=O)[C@@H]2CCCN2C(=O)c2cccs2)c1 | inactive
59 | CC1=CC(C)(C)N2C(=O)/C(=N/c3ccc(O)cc3)c3cccc1c32 | 31.6 µM (active)
60 | O=C(O)c1ccc2nc(-c3cc4cc(Cl)ccc4oc3=O)[nH]c2c1 | inactive
61 | COc1ccc(/C=C/C(=O)c2ccc3ccccc3c2O)cc1CN1CCOCC1 | inactive
62 | C=CCNC(=O)CSc1ncc2c(n1)-c1c(csc1SC)CC2 | inactive
63 | CSCCC(NC(=O)COc1ccccc1)C(=O)N1CCCCCC1 (configuration not stated) | inactive
64 | COc1c2ccccc2nc2ccccc12 | inactive
65 | CN(Cc1ccccc1)S(=O)(=O)c1ccc(N2CCOCC2)nc1 | inactive
66 | COc1ccc(C(=O)COc2ccccc2C#N)cc1 | inactive
67 | Cc1ccc(O)c(C(=O)CC(=O)c2ccccc2Cl)c1 | inactive
68 | O=C1Nc2cc(C(=O)N3CCC(N4CCCCC4)CC3)ccc2S/C1=C\c1ccccc1 | 39.8 µM (active)
69 | Cn1c(Cl)cnc1C(O)(c1ccccc1)c1ccccc1 | inactive

Row | SMILES | Potency
70 | CCN(CC(=O)NCc1cccs1)C(=O)/C=C/c1ccc(F)cc1 | inactive
71 | Cn1cc(CN2CCc3c([nH]c4ccccc34)C2C2CCCCC2)cn1 (configuration not stated) | inactive
72 | Nc1cccc2c1C(=O)N(C(=O)c1ccco1)C2=O | inactive
73 | Cc1cccn2c(=O)c3cc(C(=O)NC(C)C)c(=N)n(Cc4ccncc4)c3nc12 | inactive
74 | Cc1ccc(-c2nc3sc(CCNC(=O)c4ccc(Br)o4)c(C)n3n2)cc1 | 35.5 µM (active)
75 | O=C(OCCN1C(=O)c2cccc3c(N4CCOCC4)ccc(c23)C1=O)c1ccc(Cl)cc1Cl | inactive
76 | C=C(C)COc1ccc(-c2[nH]nc(C)c2-c2ccc(Br)cc2)c(O)c1 | 25.1 µM (active)
77 | COc1ccc(-c2nc3ccc(Cl)cn3c2Cc2cccc(F)c2)cc1OC | 39.8 µM (active)
78 | COCCN1C=C(C(=O)OC)C(c2ccccc2C(F)(F)F)C(C(=O)OC)=C1 | inactive
79 | Cc1cc(/C=c2\sc3nc4ccccc4n3c2=O)c(C)n1-c1ccc(C(=O)O)cc1 | inactive
80 | O=S(=O)(NNc1ncc(C(F)(F)F)cc1Cl)c1ccc(F)cc1F | inactive
81 | CCCn1c(CC)nc([N+](=O)[O-])c1S(=O)(=O)c1ccccc1 | 35.5 µM (active)
82 | Cc1ccc(-c2cc(C(=O)Nc3ccccn3)c3ccccc3n2)o1 | inactive
83 | O=C(/C=C/c1ccc([N+](=O)[O-])o1)NNC(=O)c1ccc(F)cc1 | 7.08 µM (active)
84 | CCN(CC)c1ccc2cc(NC(=O)CCC(=O)O)c(=O)oc2c1 | inactive
85 | CCOc1ccc(C2=CC(c3cc(Br)ccc3F)n3ncnc3N2)cc1Cl (configuration not stated) | inactive
86 | CCCCn1c(C2CCCCC2)nc2cc3nc(O)c(C(C)C)nc3cc21 | 35.5 µM (active)
87 | COc1ccc(C(=O)/C=C/c2cn(CC(O)CN3CCN(C)CC3)c3ccccc23)cc1OC (configuration not stated) | inactive
88 | CCN(CC)CCCNC(=O)CSc1nc(C)cc(C)n1 | inactive
89 | COc1ccc(NC(=O)COC(=O)c2[nH]nc3ccccc23)c(OC)c1 | inactive
90 | CCOc1cc(CNc2ccc(O)cc2)cc(Br)c1OCc1ccccc1 | 20 µM (active)
91 | COc1ccccc1NC(=O)C(C)Sc1nccn1C (configuration not stated) | inactive
92 | FC(F)(F)c1cc(CCN2C(S)=NC[C@@H]2Cc2ccccc2)cc(C(F)(F)F)c1 | 39.8 µM (active)

Reference: ChEMBL document CHEMBL1201862, “PubChem BioAssay data set” (2004)
